# Screens from PubChem BioAssay.
# Most compounds without a hit are left out; they make up all but 2.4% or so of the library.
# POLH inh: DNA polymerase eta (human) inhibition; Q9Y253; recombinant Pol eta, fluorescent DNA replication assay; Potency, µM (highest dose often 114 µM), without a hit: at the highest dose activity change, negative = inhibition, actives largely listed as inhibitors; 1.2% of 390,000 active; also: % is scaled to controls: 0 for no effect and ±100 for the full control effect
#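 Fluorescent replication assay: 50 nM final substrate added after a 15 min room-temperature compound preincubation with 10 nM enzyme. Signal taken at 0 min and again at 10 min.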
# Pol iota inh: blocks human DNA polymerase iota activity; AID 588590; Pol iota fluorescent replication assay, 10 min; Potency, µM (doses to about 115 µM), without a hit: at the highest dose activity, negative = inhibition, actives largely listed as inhibitors; 1% of 390,000 active
#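 Fluorescent replication assay read twice, at 0 min and 10 min after adding 50 nM (final) substrate. Enzyme (10 nM) and compounds were first incubated 15 min at room temperature; enzyme-free buffer wells were negative controls.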
# POLK inh: blocks human DNA polymerase kappa activity; Potency, µM (series often up to 107 µM), without a hit: at the top dose activity, negative = inhibition, usual class: inhibitors; 0.53% of 400,000 active; AID 588579; purified Pol kappa, fluorescent DNA synthesis assay, 10 min; also: % is scaled to controls: 0 for no effect and ±100 for the full control effect
# Target sequence (Q9UBT6 whole entry, looked up): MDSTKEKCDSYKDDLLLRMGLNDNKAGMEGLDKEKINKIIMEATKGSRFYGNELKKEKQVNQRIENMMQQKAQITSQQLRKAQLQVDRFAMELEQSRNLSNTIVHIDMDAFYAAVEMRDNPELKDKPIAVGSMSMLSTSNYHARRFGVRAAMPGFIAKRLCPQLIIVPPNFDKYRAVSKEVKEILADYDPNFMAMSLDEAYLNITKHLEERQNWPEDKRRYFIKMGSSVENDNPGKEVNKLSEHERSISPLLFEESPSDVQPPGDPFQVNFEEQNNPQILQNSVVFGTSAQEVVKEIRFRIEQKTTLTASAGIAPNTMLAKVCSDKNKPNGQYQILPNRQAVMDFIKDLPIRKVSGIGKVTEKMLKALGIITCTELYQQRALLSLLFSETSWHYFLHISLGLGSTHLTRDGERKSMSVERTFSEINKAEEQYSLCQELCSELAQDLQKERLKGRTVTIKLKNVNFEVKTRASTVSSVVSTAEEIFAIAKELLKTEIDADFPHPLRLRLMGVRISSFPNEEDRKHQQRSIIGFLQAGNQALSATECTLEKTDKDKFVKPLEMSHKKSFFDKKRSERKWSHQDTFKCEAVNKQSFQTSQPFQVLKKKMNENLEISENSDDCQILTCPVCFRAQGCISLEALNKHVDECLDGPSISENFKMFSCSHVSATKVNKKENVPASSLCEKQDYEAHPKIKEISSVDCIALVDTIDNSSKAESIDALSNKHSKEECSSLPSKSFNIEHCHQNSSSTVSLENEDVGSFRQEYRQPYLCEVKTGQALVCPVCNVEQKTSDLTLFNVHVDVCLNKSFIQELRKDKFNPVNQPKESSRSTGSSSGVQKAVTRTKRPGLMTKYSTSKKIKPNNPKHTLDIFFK
#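 Activity was followed as the change in fluorescence between reads at 0 and 10 min after starting the reaction with 50 nM substrate. Beforehand, 10 nM polymerase had been preincubated with compound for 15 min at room temperature.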
# Pol beta inh: blocks human DNA polymerase beta activity; P06746; Pol beta primer extension/strand displacement, fluorescence kinetic; Potency, µM (titrated, usually from 114 µM), for inactives: top-dose activity change, negative = inhibition, most hits filed as inhibitors; 1.3% of 340,000 active; also: % is scaled to controls: 0 for no effect and ±100 for the full control effect
#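 Pol beta (10 nM) and compounds were preincubated 15 min at room temperature, then 50 nM substrate (final) started primer extension/strand displacement. Reads were taken at 0 and 10 min; concentration-response data were fitted to a four-parameter Hill equation.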
# L3MBTL1 inh: inhibitors of human L3MBTL1; Potency, µM (titrated, usually from 57.1 µM), inactives show at the highest dose activity, negative = inhibition, actives largely listed as inhibitors; AlphaScreen L3MBTL1–H3K9me1 peptide binding; 0.66% of 230,000 active; Q9Y468; also: % is scaled to controls: 0 for no effect and ±100 for the full control effect; nearly all actives have a fitted effect of over 60% in size
#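 AlphaScreen assay: L3MBTL1 (50 nM final) was preincubated 30 min at room temperature with biotinylated H3(1-15)K9me1 peptide (75 nM final), then 30 min with library compounds; streptavidin donor and nickel chelate acceptor beads (10 ug/mL final) added, 30 min dark.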
# The depositor's hits bear a star; ? = inconclusive; . = no result given; [ ] = remark or other dose. Calls follow the shape of the dose curve; as a rule, active = well fitted curve in the direction sought with a large enough effect; inconclusive = small, poorly fitted or top-dose-only effect, or another doubt; inactive = no such curve, though single readings can be large; an effect the other way counts as inactive or inconclusive. Potency is read from the fitted curve at half-maximal effect.
SMILES,POLH inh,Pol iota inh,POLK inh,Pol beta inh,L3MBTL1 inh
CCC(C)/C=C/C1=CC2=C(Cl)C(=O)C3(C)OC(=O)C(C(=O)C(C)C(C)O)C3C2=CO1 (configuration not stated),?,?,79µM*,22µM*,-19%
COc1cc(OC)c(NC2=CC(=O)C(=O)c3ccccc32)cc1Cl,?,10%,8%,-27%,.
CN(C(=S)NC(=O)c1ccc(Cl)cc1)C1CCCCC1,?,?,-43%,11µM*,.
C/C=C1\COC(C(=O)NC)(C(F)(F)F)C=C1C=C1CCCCC1 (configuration not stated),.,9%,14%,.,.
CCOC(=O)CNC(=O)c1cc2c(=O)n3cccc(C)c3nc2n1C,-5%,33%,-20%,71µM*,.
COc1cc(C(=O)Nc2ccc3c(c2)C(=O)c2ccccc2C3=O)cc(OC)c1OC,?,24%,-9%,?,2%
O=C(CN1C(=O)S/C(=C\c2ccc(Cl)cc2)C1=O)NNC(=O)c1ccccc1O,?,?,-36%,50µM*,-2%
COc1ccc(CNc2ncnc3ccc(-c4cccc(NS(C)(=O)=O)c4)cc23)c(OC)c1,.,.,5%[60.1 µM],.,.
CN(Cc1ccco1)c1ncnc2ccc(-c3ccccc3Cl)cc12,-14%,1%,-2%,.,-12%
CCOC(=O)/C(=C\c1cccc(O)c1)c1nc2sc(C)c(C)c2c(=O)[nH]1,-20%,18µM*,-9%,-29%,-10%
C[C@H](O)CNC(=O)c1[nH]cnc1C(=O)Nc1cccc(Cl)c1,-13%,.,.,.,.
CCc1ccc(-n2nc3ccc(NC(=O)c4ccc(C#N)cc4F)cc3n2)cc1,-15%,20%,9%,8%,.
CCOc1cccc(CNc2ccc(O)cc2)c1OCc1ccc(Cl)cc1,50µM*,11µM*,-21%,12%,?
N=C(N)SCc1ccccn1,-6%,13%,-3%,0%,-7%
O=C(N/N=C/c1ccc(F)cc1)c1cc(-c2ccccn2)nc2ccccc12,-15%,16%,-2%,.,1%
Cc1ccc(C)c(N2CCN(CCCNC(=O)C3COc4ccccc4C3)CC2)c1 (configuration not stated),-10%,-11%,-4%[60.1 µM],28%,.
CCN(CCCNC(=O)c1nn(-c2ccc(C)cc2)c(=O)c2c1c1ccccc1n2C)c1ccccc1,.,11%,-8%,?,.
COc1ccc2nc(-c3ccccc3)cc(C(=O)OCC(=O)N3CC(C)OC(C)C3)c2c1 (configuration not stated),79µM*,?,-26%,.,-8%
c1csc(-c2nn3c(-c4ccncc4)nnc3s2)c1,.,.,.,2%,1%
Cc1ccc(NCc2ccccc2OCc2ccccc2F)cc1,6%,4%,-11%,-1%,.
COc1cc(/C=C2\SC(=S)N(CC(=O)O)C2=O)ccc1OS(=O)(=O)c1ccc(C)cc1,?,14µM*,-19%,.,-17%
CCOC(=O)c1c(-c2ccc(C)o2)csc1NC(=O)CSc1nncs1,-17%,?,-13%,-3%,-8%
CCc1nnc(N/N=C\c2ccc(OC(C)=O)c(OC)c2)n1N,1%,2µM*,-31%,-3%,.
C/C(=N/NC(=O)C(O)(c1ccccc1)c1ccccc1)c1ccc([N+](=O)[O-])o1,79µM*,?,-15%,13µM*,.
CC(C)COC(=O)N(C)C[C@H]1OCc2cnnn2CCCC(=O)N([C@@H](C)CO)C[C@H]1C,-22%,.,.,.,.
SMILES,POLH inh,Pol iota inh,POLK inh,Pol beta inh,L3MBTL1 inh
C=C1CCC(C)C(C)(CCC2=CCOC2=O)C/C=C\C=C/1C(=O)O (configuration not stated),28µM*,?,?,2%,.
CCN(CC)c1ccc2c(-c3ccc(S(=O)(=O)O)cc3S(=O)(=O)[O-])c3ccc(=[N+](CC)CC)cc-3oc2c1,.,.,?,5µM*,.
O=c1cc(-c2ccccc2)oc2cc(O[C@@H]3O[C@H](CO)[C@@H](O)[C@H](O)[C@H]3O)c(O)c(O)c12,.,.,10µM*,.,.
COc1ccc(-c2ccc(CCC(=O)O)n2CC(=O)Nc2cccc(C(F)(F)F)c2)cc1,-13%,-3%,-17%,-13%,.
O=c1cc(-c2ccccc2)nc2c(-c3ccccc3)c(C(F)(F)F)[nH]n12,?,20%,-12%,79µM*,28%
O=C(N/N=C/c1ccncc1)c1ccc(NC(=O)c2cccc(Cl)c2)cc1,?,?,?,8.9µM*,.
CCSc1nnc(SCC(=O)Nc2cc(C)on2)s1,?,45µM*,?,.,-8%
Oc1c(C(Nc2ccccn2)c2ccccn2)ccc2cccnc12 (configuration not stated),-13%,14%,-13%,12%,28µM*
CCOc1ccc(NC(=O)c2ccc3c(=O)n4nc(Nc5ccccc5C)sc4nc3c2)cc1,-19%,16%,0%,-1%,.
Nc1ccc(O)c(-c2nc3ccccc3s2)c1,?,?,?,7.9µM*,?
COc1ccc(OCC(O)CN2CCC(CN3C(=O)c4cccc5cccc(c45)C3=O)CC2)cc1 (configuration not stated),-3%,65%,-11%,1%,-6%
CCN(C[C@H]1N[C@@](C)(C(=O)OC)[C@H]2C(=O)N(C)C(=O)[C@@H]12)C(=O)COC,-6%,-9%,-13%,.,?
CC(C)=CCC/C(C)=C/COc1c2ccoc2cc2oc(=O)ccc12,.,-26%,4%,.,.
COc1ccc(NC(=O)CCS(=O)(=O)c2ccc(Br)s2)cc1,50µM*,?,?,32µM*,.
CCc1ccc(-c2nc(CS(=O)CC(=O)NCc3ccco3)c(C)o2)cc1 (configuration not stated),89µM*,12%,-10%,?,.
Nc1cccc2[nH]cnc12,.,16%,-12%,.,.
CC1=C/C(=C(\c2cc(C)c(O)c(Br)c2)c2ccccc2S(=O)(=O)O)C=C(Br)C1=O,?,?,-41%,?,22µM*
OC(c1ccccc1)C(Nc1ccccn1)c1ccccc1 (configuration not stated),-10%,11%,-7%,.,.
O=C(NN1C(=O)/C(=C/c2ccc(O)c([N+](=O)[O-])c2)SC1=S)c1ccccc1Cl,-18%,40µM*,45µM*,-15%,.
Cc1cc(Cl)cc(Cl)c1OCC(=O)NCc1ccco1,20µM*,?,-43%,40µM*,-9%
c1ccn2cc(-c3ccc4c(c3)OCO4)cc2c1,-14%,45µM*,-36%,40µM*,?
O=C(Nc1cnc(N2CCN(c3ccccc3)CC2)c(C(=O)O)c1)c1cccs1,?,?,0%[60.1 µM],?,.
COc1cc(/C=C2/C(=O)N(c3ccc(C)c(C)c3)N=C2C)cc([N+](=O)[O-])c1O,-15%,-12%,13%,6%,-2%[2.29 µM]
O=C(Cn1cc(COc2ccc(Br)cc2[N+](=O)[O-])nn1)c1ccc(O)cc1,-9%,4.5µM*,0%,.,.
C#CCOCCOCCOCCNc1nc(N2CCN(C(=O)CCCCCCCCCCNC(=O)[C@@H](CCC(=O)O)n3cc(CCCCCN)nn3)CC2)nc(N2CCN(C(=O)CCCCCCCCCCNC(=O)[C@H](CCCCN)n3cc(C[C@@H](C)CC)nn3)CC2)n1,89µM*,3%,16%,.,-6%
O=S(=O)(c1ccccc1)N1CCC2(CC1)CN(Cc1ccccc1)C2,.,.,7%[60.1 µM],.,.
O=C(Cn1cnc2sc(-c3ccccc3)cc2c1=O)NCc1ccccc1,-10%,?,-7%,?,.
O=C(Nc1nc(-c2ccco2)c(-c2ccco2)s1)C1CCC1,25µM*,?,?,?,?
